# HCMV antiviral: inhibitors of human cytomegalovirus; AID 1259415; activity change, negative = inhibition, % at 57.5 µM; HFF cells, HCMV-luciferase reporter, 72 h; active compounds read low; 410,000 compounds, 4.5% hits; in the data active = activity change below about -60%; inconclusive = no clear call, values can overlap the other calls; inactive = above about -39%; note: % is set by controls: 0 for no effect and ±100 for the full control effect
#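 Human foreskin fibroblasts infected with luciferase-reporter HCMV at MOI 1 PFU/cell, compounds at two doses. Luciferase measured 72 h post infection; normalized to buffer-only basal and Salinomycin (10uM) controls.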
# HCV inh: blocks hepatitis C virus; Huh7.5.1 HCVcc-Cre infection, luciferase reporter, 44 h; Potency, µM (titrated, usually from 41.8 µM), for inactives: at the top dose activity change, negative = inhibition, usual class: inhibitors; 340,000 compounds, 3.4% hits; AID 651820; note: potency is the fitted concentration of half-maximal effect; % is set by controls: 0 for no effect and ±100 for the full control effect
#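 After 44 h co-culture of compound, cells and HCVcc-Cre (~0.5 moi), substrate is added for 15 min at room temperature and luciferase measured over 15 sec. Cells were seeded at 1,000/well and pre-cultured 4 h.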
# Pf growth 48h: inhibits P. falciparum growth in the first generation, 48 h; P. falciparum luciferase growth in erythrocytes, 48 h; Potency, µM (top dose mostly 28.7 µM), inactives show at the highest dose activity change, negative = inhibition, most hits filed as inhibitors; 310,000 compounds, 5.9% hits; note: potency is the fitted concentration of half-maximal effect; % is set by controls: 0 for no effect and ±100 for the full control effect
#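 Read-out is firefly luciferase luminescence from an integrated reporter in P. falciparum, so falling signal marks reduced parasite growth. Infected erythrocytes were at 2% hematocrit and 0.1% parasitemia (final) in Albumax-supplemented RPMI 1640.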
# Pf growth 96h: P. falciparum growth inhibition at 96 hour, primary screen for plastid delayed-death inhibitors. P. falciparum luciferase reporter growth, 96 h. Potency, µM (top dose mostly 28.7 µM), inactives show at the highest dose activity change, negative = inhibition, actives largely listed as inhibitors. AID 504834. 320,000 compounds, 6.9% hits; note: potency is the fitted concentration of half-maximal effect; % is set by controls: 0 for no effect and ±100 for the full control effect
#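 P. falciparum expressing integrated firefly luciferase, in erythrocytes at 2% hematocrit, 0.05% parasitemia, incubated with compounds 96 h at 37 C, 5% CO2. Growth inhibition read as loss of luminescence; two-generation exposure targets delayed-death apicoplast inhibitors.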
# Sm TGR inh: S. mansoni TGR enzyme inhibition; 360,000 compounds, 3% hits; Q962Y6; purified TGR, DTNB reduction, TNB absorbance 405 nm; Potency, µM (doses to about 114 µM), for inactives: at the highest dose activity change, negative = inhibition, most hits filed as inhibitors; note: potency is the fitted concentration of half-maximal effect; % is set by controls: 0 for no effect and ±100 for the full control effect; nearly all actives have a fitted effect of over 60% in size
#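 TGR 20 nM + NADPH 100 uM (dispensed conc.), cpd preinc 15 min RT; start with NADPH (500 uM addition) then DTNB (15 mM addition). Kinetic TNB absorbance, 405 nm filter. Four-parameter Hill fit across titration.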
# SARS PLpro yeast: blocks SARS-CoV papain-like protease in a yeast assay | S. cerevisiae expressing SARS-CoV PLpro, growth rescue | AID 485353 | Potency, µM (top dose mostly 32.9 µM), inactives show top-dose activity, positive = growth rescue, most hits filed as activators | 330,000 compounds, 0.19% hits; calls by dose curve; note: potency is the fitted concentration of half-maximal effect; 0% is about no effect; nearly all actives have a fitted effect of over 55% in size
# * hit, by the source's call; i = inactive; ? = inconclusive; nt = no result shown; [ ] = another dose, or the depositor's remark. An excerpt weighted towards active compounds, which were near 15% of everything screened. Unless noted, calls come from the whole dose curve; as a rule, active = well fitted curve in the direction sought with a large enough effect; inconclusive = small, poorly fitted or top-dose-only effect, or another doubt; inactive = no such curve, though single readings can be large; an effect the other way counts as inactive or inconclusive.
SMILES,HCMV antiviral,HCV inh,Pf growth 48h,Pf growth 96h,Sm TGR inh,SARS PLpro yeast
CCOC(=O)c1ccc(NC(=S)NCCc2ccc(F)cc2)cc1,-24,11µM*,-5%,8%,-33%,-3%
COc1ccc(-c2ccc(OC)c(OC)c2OC)c(OC)c1OC,2,12%,nt,nt,nt,nt
CC(C)=CCC1C(=O)N(c2ccccc2)N(c2ccccc2)C1=O,nt,nt,?,7.6µM*,nt,nt
C=CCc1cccc(/C=N/NC(=O)CNc2ccccc2OC)c1O,-98*,?,?,24%,2%,-11%
Cc1ccc(-n2nc(C)c3c(-c4cccs4)c(C#N)c(N)nc32)cc1,45,5%,?,?,-1%,5%
O=C1COc2ccc(C(=O)COC(=O)c3ncc(Cl)c(Cl)c3Cl)cc2N1,5,19%,44%,55%,50µM*,1%
COc1cc(S(=O)(=O)N2CCCCC2)ccc1NC(=O)c1ccccc1Cl,-18,-6%,9.3µM*,-4%,-5%,15%
CC(C)[C@H](NC(=O)c1cccc(S(=O)(=O)N2CCCC2)c1)c1nc2ccccc2[nH]1,-12,-13%,?,-38%,9%,-2%
CCOc1cc(C(=O)OC(C(=O)NC(=O)NC)c2ccccc2)ccc1OCC(=O)N1CCOCC1 (stereo unspecified),34,-19%,nt,nt,nt,-18%
O=c1[nH]c(/C=C\c2ccccc2F)nc(O)c1[N+](=O)[O-],14,17%,-9%,13µM*,-25%,13%
COc1cccc(/C=N/n2c(N)c(S(=O)(=O)c3cccs3)c3nc4ccccc4nc32)c1OC,-81*,?,?,?,10%,3%
O=C(COc1ccc(Cl)cc1)N/N=C/CCc1ccccc1,-2,-24%,-11%,-2%,24%,0%
CSc1ccccc1OCc1cc(C(=O)NC(C)Cc2cccc(C)n2)no1 (stereo unspecified),20,?,10µM*,?,-1%,1%
O=C(Nc1ccccc1)Nc1ccc(Br)cc1F,-16,-10%,101%,0.37µM*,4%,-19%
CC(C(=O)Nc1ccccc1)n1nnc2sc3c(c2c1=O)CCCC3 (stereo unspecified),-15,nt,nt,nt,1%,nt
CN1CC(=O)N(CC(=O)NCc2ccc3c(c2)OCO3)C1=O,-102*,14%,nt,25%,0%,5%
CC(C)CCNC(=O)c1cccc(Nc2nc3ccccc3n3nnnc23)c1,-81*,nt,nt,nt,4%,nt
COc1ccc(OC)c(CC(=O)Nc2ccc3c(c2)c(=O)n(C)n3Cc2cccc(C(F)(F)F)c2)c1,-10,nt,nt,nt,nt,nt
C=CCNC(=O)c1sccc1Oc1ccc(F)cc1[N+](=O)[O-],-37,-10%,34%,?,-1%,-1%
CCC1OC(=O)C(C)[C@@H](O[C@H]2C[C@@](C)(OC)C(O)C(C)O2)C(C)[C@@H](O[C@@H]2OC(C)CC(N(C)C)C2O)[C@@](C)(O)CC(C)C(=O)[C@@H](C)C(O)[C@]1(C)O (stereo partly specified),nt,nt,-14%,?,nt,nt
COc1ccc(-c2nc3ccc(Cl)cn3c2NC2CCCCC2)cc1SC1CCCCC1,-19,-2%,nt,nt,nt,-4%
Cc1ccc(NC(=O)c2c(C)oc3ccc(O)c(CN4CCCCCC4)c23)c(C)c1,-65*,nt,nt,nt,-3%,nt
CCOC(=O)c1ccc(NC(=O)c2nc[nH]c2C(=O)NCCCCNC(=O)c2[nH]cnc2C(=O)Nc2ccc(C(=O)OCC)cc2)cc1,-4,0%,?,1.5µM*,-7%,0%
COc1cc(S(=O)(=O)N2CC(=O)Nc3ccccc32)ccc1NC(C)=O,?,-9%,-10%,6%,1%,-11%
C(=C\c1ccco1)/C=N/n1cnnc1,70,12%,17%,24%,28µM*,8%
SMILES,HCMV antiviral,HCV inh,Pf growth 48h,Pf growth 96h,Sm TGR inh,SARS PLpro yeast
CC1(C)CC(=O)C2=C(C1)c1c(ccc3ccccc13)NC2c1ccc(OCC(=O)O)cc1 (stereo unspecified),11,12%,10µM*,-29%,-22%,13%
O=C1c2ccccc2C(Nc2ccc(F)c(Cl)c2)N1Cc1ccco1 (stereo unspecified),-36,?,?,-28%,13µM*,-27%
CC(=O)c1cccc(S(=O)(=O)N(Cc2cc3cc4c(cc3[nH]c2=O)OCCO4)CC2CCCO2)c1 (stereo unspecified),-4,0%,-14%,13µM*,0%,-3%
CCN(CC)S(=O)(=O)c1ccc2nc(SC)sc2c1,85,0%,?,nt,0%,-4%
Cc1cc(=O)[nH]c(SCC(=O)Nc2ccc(C(=O)O)cc2)n1,-24,14%,nt,3%,-3%,10%
CC(C)(C)S(=O)(=O)N1C[C@@H]2CC/C=C\C/C=C\2[C@H]1CCO,-1,4%,nt,nt,nt,nt
Cc1ccc(C(C(=O)NCC2CCCO2)N(C(=O)c2snc(C(N)=O)c2N)c2ccc(F)cc2)o1 (stereo unspecified),-75*,-12%,?,?,10%,3%
C[C@@H](C(=O)Nc1ccc2ccccc2c1)[C@H]1C[C@]1(C)[C@H](NC(=O)c1cnccn1)c1ccccc1,-3,?,2.9µM*,1.5µM*,-6%,-3%
Cc1ccccc1C(=O)OCc1cc(=O)n2nc(C3CC3)sc2n1,3,nt,nt,nt,5%,nt
O=C(Nc1cccc2ccccc12)c1ccc([N+](=O)[O-])s1,-98*,?,12µM*,5.2µM*,-10%,-25%
CC1CCCN(C(=O)Cn2c(=O)oc3cc(S(=O)(=O)N4CCCCC4)ccc32)C1 (stereo unspecified),?,4%,1.3µM*,?,-8%,4%
O=P(/C(=N/O)N1CCCCC1)(N1CCOCC1)N1CCOCC1,-19,10%,8%,23%,1%,10%
COc1cccc(C(=O)OCC(=O)NCCCc2ccccc2)c1,-25,11%,nt,18%,79µM*,-2%
c1ccc(Cn2c(SCc3cn4cccnc4n3)nnc2-c2ccco2)cc1,-11,27%,27%,12µM*,-13%,-9%
COc1ccc(-n2cc(CNC(C)c3ccncn3)c(-c3cccc(F)c3)n2)cc1 (stereo unspecified),?,6%,-15%,?,-5%,0%
Cc1ccc(C)n1NC(=O)c1ccccc1[N+](=O)[O-],-20,6%,1%,-28%,nt,3%
O=C(CN1C(=O)CCC1=O)c1ccc(-c2ccccc2)cc1,-28,28%,79%,10%,-1%,-7%
O=C(CNc1cccc2ccccc12)N/N=C/c1ccc(OC(=O)/C=C/c2ccco2)cc1,-7,-6%,?,-7%,4%,1%
Cc1ccccc1CSCC(Nc1ccc(C(=O)O)cc1[N+](=O)[O-])C(=O)O (stereo unspecified),-15,8%,-13%,nt,-12%,4%
Cc1cccc(C(=O)NCCc2ccccc2)c1,85,12%,nt,?,2%,1%
Cc1ccc(C(=O)NCC(=O)OCC(=O)Nc2ccccc2C#N)s1,-4,9%,i,136%,4%,2%
CCCCNS(=O)(=O)c1ccc(Br)cc1N1CCC[C@H]1CO,10,-34%,nt,nt,nt,0%
O=C1c2ccccc2C(Nc2ccc(Cl)cn2)N1c1ccccn1 (stereo unspecified),?,-17%,12µM*,6%,-5%,23%
